# Source: PubChem BioAssay (Tox21)
# Where “and” joins values, the source holds several entries; their conditions need not be identical. Identical values can stand only once. Inconclusive results are not listed. A call without a number means that no potency is given here. The source holds several records for some structures; these can differ, active in one and inactive in another. Calls of active or inactive are those of the source. Unless noted, calls follow the shape of the dose curve; as a rule, active = well fitted curve in the direction sought with a large enough effect in the repeat runs; inconclusive = weak or mixed curves; inactive = no such curve, though single readings can be large; an effect the other way counts as inactive or inconclusive.
# How the values were obtained:
# [1] = target: Acetylcholinesterase (Homo sapiens) (UniProt P22303); assay: Acetylcholinesterase (AChE) small molecule antagonists: enzyme-based qHTS assay with human liver microsomes (AID 1347399; calls by dose curve; also: nearly all actives have a fitted effect of over 60% in size); conditions: Potency: qHTS inhibition
# Acetylcholinesterase (Homo sapiens), sequence (P22303 whole entry, looked up): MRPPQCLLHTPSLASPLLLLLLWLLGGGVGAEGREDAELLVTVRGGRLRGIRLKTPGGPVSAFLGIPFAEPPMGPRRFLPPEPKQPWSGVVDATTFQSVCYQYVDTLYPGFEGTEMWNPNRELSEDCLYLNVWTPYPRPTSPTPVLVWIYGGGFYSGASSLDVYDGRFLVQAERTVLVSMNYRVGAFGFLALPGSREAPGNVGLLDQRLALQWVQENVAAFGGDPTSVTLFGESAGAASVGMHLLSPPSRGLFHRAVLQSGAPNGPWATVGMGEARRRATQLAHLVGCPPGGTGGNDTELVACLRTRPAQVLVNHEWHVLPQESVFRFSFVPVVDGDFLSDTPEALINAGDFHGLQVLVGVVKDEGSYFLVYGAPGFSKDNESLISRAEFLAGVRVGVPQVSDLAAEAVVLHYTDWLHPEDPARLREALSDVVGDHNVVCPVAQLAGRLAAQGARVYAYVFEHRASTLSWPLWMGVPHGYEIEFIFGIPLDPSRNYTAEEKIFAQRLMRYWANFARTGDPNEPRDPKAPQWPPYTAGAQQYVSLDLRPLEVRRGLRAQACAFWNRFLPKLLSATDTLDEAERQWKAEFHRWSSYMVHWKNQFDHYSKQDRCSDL
# How it was run: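 Recombinant human AChE (50 mU/mL in the enzyme mix) and human liver microsomes (0.25 mg/mL final) were preincubated with compound and NADPH (0.25 mg/mL final) for 30 min at 37 C. Acetylthiocholine/DTNB was then added; thiocholine was read colorimetrically after 10 min at room temperature.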
# [2] = target: Cytochrome P450 2D6 (Homo sapiens) (UniProt P10635); assay: Cytochrome P450 Family 2 Subfamily D Member 6 (CYP2D6) small molecule antagonists: luciferase reporter qHTS assay (AID 1671196); also: nearly all actives have a fitted effect of over 50% in size
# Cytochrome P450 2D6 (Homo sapiens), sequence (P10635 whole entry, looked up): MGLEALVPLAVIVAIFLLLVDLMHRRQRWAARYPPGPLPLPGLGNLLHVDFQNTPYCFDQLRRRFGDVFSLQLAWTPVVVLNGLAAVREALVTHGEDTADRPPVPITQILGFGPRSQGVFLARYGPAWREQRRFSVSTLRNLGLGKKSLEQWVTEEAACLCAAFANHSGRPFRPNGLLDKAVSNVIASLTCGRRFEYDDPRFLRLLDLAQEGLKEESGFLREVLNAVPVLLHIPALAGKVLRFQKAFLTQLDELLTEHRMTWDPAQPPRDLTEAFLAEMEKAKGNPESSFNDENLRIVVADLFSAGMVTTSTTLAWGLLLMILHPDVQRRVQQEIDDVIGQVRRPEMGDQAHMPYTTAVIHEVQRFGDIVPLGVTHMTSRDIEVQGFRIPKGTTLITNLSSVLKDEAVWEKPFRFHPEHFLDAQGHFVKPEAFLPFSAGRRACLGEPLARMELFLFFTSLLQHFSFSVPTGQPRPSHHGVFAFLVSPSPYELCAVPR
# How it was run: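 P450-Glo format: CYP2D6 converts a proluciferin substrate to luciferin in an NADPH-driven reaction lasting 1 h at room temperature. Light output, proportional to CYP2D6 activity, reflects interference by test chemicals.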
# [3] = target: Cytochrome P450 2C19 (Homo sapiens) (UniProt P33261); assay: Cytochrome P450 Family 2 Subfamily C Member 19 (CYP2C19) small molecule antagonists: luciferase reporter qHTS assay (AID 1671197); also: nearly all actives have a fitted effect of over 65% in size
# Cytochrome P450 2C19 (Homo sapiens), sequence (P33261 whole entry, looked up): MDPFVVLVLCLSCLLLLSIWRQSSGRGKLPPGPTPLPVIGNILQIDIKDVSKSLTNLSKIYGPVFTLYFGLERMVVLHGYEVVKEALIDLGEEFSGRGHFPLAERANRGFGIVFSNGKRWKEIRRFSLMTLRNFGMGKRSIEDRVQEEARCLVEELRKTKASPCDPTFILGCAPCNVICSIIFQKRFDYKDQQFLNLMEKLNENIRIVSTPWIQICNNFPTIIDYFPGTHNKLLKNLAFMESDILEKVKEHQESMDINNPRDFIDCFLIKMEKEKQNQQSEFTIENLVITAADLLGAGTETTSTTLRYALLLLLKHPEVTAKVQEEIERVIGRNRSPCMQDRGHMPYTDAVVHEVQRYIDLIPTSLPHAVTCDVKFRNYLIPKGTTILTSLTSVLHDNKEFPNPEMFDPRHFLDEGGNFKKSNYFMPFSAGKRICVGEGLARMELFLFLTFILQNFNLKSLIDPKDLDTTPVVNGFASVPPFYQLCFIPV
# How it was run: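 P450-Glo CYP2C19 system: enzyme-substrate mix with compound 10 min at room temperature, then NADPH regeneration solution, 1 h at 37C. Proluciferin-to-luciferin conversion detected by luminescence after 20 min with detection reagent; ketoconazole as positive control.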
# [4] = target: Cytochrome P450 2C9 (Homo sapiens) (UniProt P11712); assay: Cytochrome P450 Family 2 Subfamily C Member 9 (CYP2C9) small molecule antagonists: luciferase reporter qHTS assay (AID 1671198); also: nearly all actives have a fitted effect of over 50% in size
# Cytochrome P450 2C9 (Homo sapiens), sequence (P11712 whole entry, looked up): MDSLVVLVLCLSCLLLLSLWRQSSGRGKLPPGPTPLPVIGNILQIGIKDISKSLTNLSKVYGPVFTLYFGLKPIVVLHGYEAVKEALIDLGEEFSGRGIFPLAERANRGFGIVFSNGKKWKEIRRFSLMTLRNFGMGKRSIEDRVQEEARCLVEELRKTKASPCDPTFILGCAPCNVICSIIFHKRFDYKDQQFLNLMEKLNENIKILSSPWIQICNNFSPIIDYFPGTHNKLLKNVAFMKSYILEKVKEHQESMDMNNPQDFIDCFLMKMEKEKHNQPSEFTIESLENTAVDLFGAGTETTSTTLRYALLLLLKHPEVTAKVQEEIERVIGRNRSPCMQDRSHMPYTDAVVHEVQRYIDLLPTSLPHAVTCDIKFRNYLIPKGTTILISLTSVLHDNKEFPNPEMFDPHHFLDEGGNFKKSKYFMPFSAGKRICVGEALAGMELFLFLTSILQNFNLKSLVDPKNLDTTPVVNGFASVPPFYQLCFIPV
# How it was run: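 CYP2C9 activity was measured with a P450-Glo proluciferin substrate. Enzyme–substrate mix was held with compound for 10 min at room temperature, then NADPH regeneration solution was added for 1 h at 37C. Luciferin product was read as luminescence.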
# [5] = target: Cytochrome P450 1A2 (Homo sapiens) (UniProt P05177); assay: Cytochrome P450 Family 1 Subfamily A Member 2 (CYP1A2) small molecule antagonists: luciferase reporter qHTS assay (AID 1671199); also: nearly all actives have a fitted effect of over 50% in size
# Cytochrome P450 1A2 (Homo sapiens), sequence (P05177 whole entry, looked up): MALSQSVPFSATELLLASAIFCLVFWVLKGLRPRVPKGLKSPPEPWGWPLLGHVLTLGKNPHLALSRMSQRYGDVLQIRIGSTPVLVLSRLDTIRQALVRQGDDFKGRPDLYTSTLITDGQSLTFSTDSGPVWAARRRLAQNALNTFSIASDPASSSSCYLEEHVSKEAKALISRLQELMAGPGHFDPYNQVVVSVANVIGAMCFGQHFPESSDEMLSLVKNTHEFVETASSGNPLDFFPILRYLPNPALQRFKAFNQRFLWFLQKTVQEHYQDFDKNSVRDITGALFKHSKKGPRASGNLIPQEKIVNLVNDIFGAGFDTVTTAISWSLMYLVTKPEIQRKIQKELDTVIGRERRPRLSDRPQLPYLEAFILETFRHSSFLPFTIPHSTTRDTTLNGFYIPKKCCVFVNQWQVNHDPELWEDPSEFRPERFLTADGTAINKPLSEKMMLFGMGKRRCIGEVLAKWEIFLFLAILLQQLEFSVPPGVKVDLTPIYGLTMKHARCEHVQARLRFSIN
# How it was run: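 Inhibition of CYP1A2 conversion of proluciferin to luciferin, detected by luminescence. Reaction run 1 h at room temperature with NADPH regeneration after brief compound preincubation.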
# [6] = target: Voltage-gated inwardly rectifying potassium channel KCNH2 (Homo sapiens) (UniProt Q12809); assay: Human Ether-a-go-go-Related Gene (hERG) channel small molecule antagonists: fluorescence cell-based qHTS assay (AID 1671200); also: nearly all actives have a fitted effect of over 50% in size
# Voltage-gated inwardly rectifying potassium channel KCNH2 (Homo sapiens), sequence (Q12809 whole entry, looked up): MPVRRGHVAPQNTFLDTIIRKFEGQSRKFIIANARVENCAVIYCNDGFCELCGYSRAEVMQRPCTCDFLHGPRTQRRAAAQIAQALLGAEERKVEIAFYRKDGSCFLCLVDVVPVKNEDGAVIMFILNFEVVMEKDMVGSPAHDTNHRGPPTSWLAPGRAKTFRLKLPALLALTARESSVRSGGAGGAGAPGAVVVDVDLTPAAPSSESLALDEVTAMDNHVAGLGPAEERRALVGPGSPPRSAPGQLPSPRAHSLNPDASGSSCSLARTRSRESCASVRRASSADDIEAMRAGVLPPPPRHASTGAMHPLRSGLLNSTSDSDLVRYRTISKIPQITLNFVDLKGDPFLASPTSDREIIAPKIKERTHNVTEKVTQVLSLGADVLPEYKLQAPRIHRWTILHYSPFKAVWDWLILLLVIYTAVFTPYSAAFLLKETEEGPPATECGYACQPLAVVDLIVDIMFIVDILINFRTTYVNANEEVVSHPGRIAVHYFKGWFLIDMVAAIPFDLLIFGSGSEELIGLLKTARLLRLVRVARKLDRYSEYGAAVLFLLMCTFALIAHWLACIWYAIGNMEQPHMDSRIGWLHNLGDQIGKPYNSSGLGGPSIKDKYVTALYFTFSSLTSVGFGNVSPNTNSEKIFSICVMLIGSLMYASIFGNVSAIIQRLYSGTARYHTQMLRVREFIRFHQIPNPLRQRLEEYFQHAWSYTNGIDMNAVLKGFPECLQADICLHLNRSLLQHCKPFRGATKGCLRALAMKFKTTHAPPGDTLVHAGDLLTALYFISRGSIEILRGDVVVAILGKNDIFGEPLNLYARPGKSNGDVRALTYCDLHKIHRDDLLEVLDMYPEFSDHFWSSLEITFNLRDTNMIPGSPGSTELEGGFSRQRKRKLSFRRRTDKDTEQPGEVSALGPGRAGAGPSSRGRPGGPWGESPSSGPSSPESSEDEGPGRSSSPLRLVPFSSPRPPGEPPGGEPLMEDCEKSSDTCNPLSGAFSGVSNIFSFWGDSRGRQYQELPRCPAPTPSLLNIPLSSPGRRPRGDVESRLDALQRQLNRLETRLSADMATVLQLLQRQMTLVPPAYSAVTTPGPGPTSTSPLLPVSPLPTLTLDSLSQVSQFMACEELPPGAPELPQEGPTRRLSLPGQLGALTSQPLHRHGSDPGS
# How it was run: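 Quantitative HTS in hERG-U2OS cells: thallium entry through the channel reports activity, read as continuous 480/540 nm fluorescence over 2 min after stimulus addition.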
# [7] = target: Cytochrome P450 3A4 (Homo sapiens) (UniProt P08684); assay: Cytochrome P450 Family 3 Subfamily A Member 4 (CYP3A4) small molecule antagonists: luciferase reporter qHTS assay (AID 1671201); also: nearly all actives have a fitted effect of over 50% in size
# Cytochrome P450 3A4 (Homo sapiens), sequence (P08684 whole entry, looked up): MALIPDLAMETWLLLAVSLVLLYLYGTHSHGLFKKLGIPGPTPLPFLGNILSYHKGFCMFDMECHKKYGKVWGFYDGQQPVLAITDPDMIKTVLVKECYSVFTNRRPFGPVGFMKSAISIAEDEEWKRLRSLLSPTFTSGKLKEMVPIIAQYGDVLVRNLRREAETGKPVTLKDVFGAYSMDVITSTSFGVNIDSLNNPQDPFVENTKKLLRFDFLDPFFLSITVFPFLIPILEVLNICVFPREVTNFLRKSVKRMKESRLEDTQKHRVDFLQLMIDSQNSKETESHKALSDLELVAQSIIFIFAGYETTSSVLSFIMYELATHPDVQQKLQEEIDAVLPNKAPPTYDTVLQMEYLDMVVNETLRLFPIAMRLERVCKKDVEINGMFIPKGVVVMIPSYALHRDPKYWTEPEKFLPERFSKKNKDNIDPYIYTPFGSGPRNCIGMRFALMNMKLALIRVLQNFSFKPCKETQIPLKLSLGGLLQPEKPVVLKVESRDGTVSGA
# How it was run: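 Inhibition of CYP3A4 is measured as loss of light: the enzyme converts a proluciferin substrate to luciferin, detected luminescently. Reaction ran 1 h at room temperature with NADPH regeneration after a 10 min compound preincubation.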
# Potency is read from the fitted curve at half-maximal effect.
SMILES,Potency [1],Potency [2],Potency [3],Potency [4],Potency [5],Potency [6],Potency [7]
CCCn1cc[n+](C)c1,inactive,80.4 µM (active) and inactive,inactive,inactive,inactive,inactive,inactive
CCCC[N+]1(C)CCCCC1,inactive,inactive,inactive,inactive,inactive,inactive,inactive
O=C(O)C(Cl)(Cl)Cl,inactive,inactive,20 µM (active),inactive,inactive and 35.6 µM (active),inactive,inactive
CC[N+]1(C)CCCC1,inactive,6.3 nM (active) and inactive,inactive and 31.8 µM (active),inactive,inactive,inactive and 21.9 µM (active),inactive
Nc1ccc(-c2ccc(N)c(Cl)c2)cc1Cl,inactive,inactive,4.01 µM (active) and 3.73 µM (active) and 5.64 µM (active),10.1 µM (active) and 11.8 µM (active) and 12.6 µM (active),1.79 µM (active) and 1.48 µM (active) and 1.42 µM (active),inactive,5.05 µM (active) and 6.63 µM (active) and 7.96 µM (active)
O=C(O)c1nc(Cl)ccc1Cl,inactive,inactive,inactive,inactive,inactive,inactive,inactive
O=c1nc(O)n(Cl)c(=O)n1Cl,inactive,inactive and 1.26 µM (active),inactive,inactive,inactive,inactive,inactive
CC[n+]1ccccc1,inactive,inactive,inactive and 3.96 µM (active),inactive and 9.94 µM (active),inactive,inactive,inactive
Oc1ccccc1-c1ccccc1,inactive,39.9 µM (active),39.9 µM (active) and 31.7 µM (active) and 23 µM (active),71 µM (active) and 35.6 µM (active) and 25.8 µM (active),23 µM (active) [middle of 4 runs],inactive,inactive
Nc1ccc(Cl)cc1,inactive,20 µM (active) and 31.7 µM (active) and 60.8 µM (active),39.9 µM (active) and 20.4 µM (active),39.9 µM (active) and 32.3 µM (active),63.3 µM (active) and 39.9 µM (active) and 57.4 µM (active),inactive,inactive
CCCCCCCCCCCCCC[P+](CCCCCC)(CCCCCC)CCCCCC,inactive,201 nM (active) and 101 nM (active) and 224 nM (active),25.3 µM (active) and 35.9 µM (active) and 79.6 µM (active),25.3 µM (active) and 35.9 µM (active) and 5.63 µM (active),35.7 µM (active) and 63.8 µM (active),552 nM (active) and 349 nM (active) and 691 nM (active),7.13 µM (active) and 7.16 µM (active) and 3.99 µM (active)
Cc1cc(-c2ccc(N)c(C)c2)ccc1N,inactive,3.21 µM (active) [middle of 4 runs],6.4 µM (active) [middle of 4 runs],15.9 µM (active) [middle of 4 runs],509 nM (active) [middle of 4 runs],inactive,–
CC(Cl)(Cl)C(=O)O,inactive,inactive,inactive,inactive and 63.3 µM (active),inactive,inactive,inactive
CCn1cc[n+](C)c1C,inactive,inactive,inactive,inactive,inactive,inactive,inactive
CCC(=O)C(CC(C)N(C)C)(c1ccccc1)c1ccccc1 (stereo not given),inactive,2.01 µM (active) and 996 nM (active) and 1.53 µM (active),inactive,inactive,inactive,43.8 µM (active),–
COCC(=O)N(c1c(C)cccc1C)C(C)C(=O)OC (stereo not given),inactive,inactive,41 µM (active) and 39.8 µM (active) and inactive,70.9 µM (active) and inactive,inactive,inactive,inactive
O=P1(N(CCCl)CCCl)NCCCO1 (stereo not given),inactive,inactive,71.8 µM (active) and inactive,inactive,inactive,inactive,–
Nc1ccc(-c2ccc(N)cc2)cc1,inactive,inactive,8.83 µM (active) and 39.6 µM (active) and 35.6 µM (active),35.2 µM (active) and 11.2 µM (active) and 25.2 µM (active),19.8 µM (active) and 14.1 µM (active) and 25.2 µM (active),inactive,7.87 µM (active) and 7.91 µM (active) and 17.8 µM (active)
O=C(O)CCl,inactive,inactive,inactive,inactive,inactive,inactive,inactive
CCNc1nc(Cl)nc(NCC)n1,inactive,inactive,inactive,inactive,11.3 µM (active) and 12.6 µM (active),inactive,inactive
OCCOc1ccccc1,inactive,inactive,inactive,inactive,inactive,inactive,inactive
O=c1[nH]c(=O)n(Cl)c(=O)n1Cl,inactive,inactive,56.4 µM (active) and inactive,inactive,inactive,inactive,inactive

SMILES,Potency [1],Potency [2],Potency [3],Potency [4],Potency [5],Potency [6],Potency [7]
CCOP(=S)(OCC)Oc1ccc2c(C)c(Cl)c(=O)oc2c1,1.8 µM (active) and 633 nM (active) and inactive,5.08 µM (active) and 15.9 µM (active),321 nM (active) and 50.2 nM (active) and 3.89 µM (active),286 nM (active) and 63.3 nM (active) and 8.71 µM (active),2.86 µM (active) and 4.48 µM (active) and 13.8 µM (active),22.1 µM (active) and inactive,–
CCCCCCCCCCCCOS(=O)(=O)O,inactive,inactive,78.5 µM (active) and inactive,78.5 µM (active) and 71 µM (active) and inactive,inactive,inactive,inactive
CCCCCCCCCCCC(=O)O,inactive,inactive,79.9 µM (active) and inactive,102 µM (active),inactive,inactive,inactive
COP(=O)(OC)OC=C(Cl)Cl,inactive,inactive,inactive,inactive,inactive and 15.4 µM (active),inactive,inactive
CC(=O)[O][Hg][c]1ccccc1,inactive,353 nM (active) and 564 nM (active) and 1.74 µM (active),8.86 µM (active) and 8.94 µM (active) and 17.4 µM (active),3.96 µM (active) and 2.52 µM (active) and 4.36 µM (active),17.7 µM (active) and 22.4 µM (active) and 27.5 µM (active),13.7 µM (active) and 13.8 µM (active),4.98 µM (active) and 7.96 µM (active) and 12.3 µM (active)
O=C(O)C(Cl)Cl,inactive,29.1 µM (active) and inactive,inactive,inactive,inactive,inactive,inactive
O=[N+]([O-])c1ccccc1O,inactive,31.6 µM (active) and inactive,inactive,inactive,–,inactive,inactive
C[N+](C)(C)Cc1ccccc1,inactive,7.93 µM (active) and inactive and 20 µM (active),31.6 µM (active) and inactive,79.6 µM (active) and inactive,inactive,inactive,inactive
CCC[N+]1(C)CCCCC1,inactive,inactive,inactive,inactive,inactive,inactive,inactive
CNC,inactive,inactive,inactive,inactive,inactive,inactive,inactive
N#CS,–,–,–,–,–,inactive,–
Nc1ccccc1,–,inactive and 64.5 µM (active),30.9 µM (active) and 36.3 µM (active) and inactive,inactive and 40.7 µM (active),36.3 µM (active) and inactive and 27.5 µM (active),inactive,inactive
CCC[N+]1(C)CCCC1,–,inactive,inactive,inactive,inactive,inactive,inactive
C1CCC(NC2CCCCC2)CC1,inactive,1.47 µM (active) and 252 nM (active) and 246 nM (active),–,inactive,inactive,inactive,inactive
CCCC[n+]1ccccc1C,–,inactive,inactive,inactive,inactive,inactive,inactive
C[C@]12CCC(=O)C=C1CC[C@@H]1[C@@H]2CC[C@]2(C)C(=O)CC[C@@H]12,inactive,inactive,8.79 µM (active) and 39.9 µM (active) and 30.9 µM (active),–,inactive,inactive,inactive
CCCC[n+]1cccc(C)c1,–,inactive,inactive,inactive,inactive,inactive,inactive
Cc1cc(Cl)ccc1OCC(=O)O,inactive,inactive,inactive and 39.9 µM (active),–,inactive,inactive,inactive
CCCCCCCCCCn1cc[n+](C)c1,inactive,–,40.3 µM (active) and 3.26 µM (active) and inactive,5.7 µM (active) and inactive and 32.6 µM (active),36 µM (active) and 32.6 µM (active),–,inactive
O=C(O)c1ccccc1O,–,–,–,–,–,inactive,–
COc1ccc(N)cc1,–,–,39.9 µM (active) [middle of 4 runs],39.9 µM (active),inactive,inactive,inactive
COP(=O)(OC)C(O)C(Cl)(Cl)Cl (stereo not given),–,–,–,–,–,inactive,–

SMILES,Potency [1],Potency [2],Potency [3],Potency [4],Potency [5],Potency [6],Potency [7]
CC(=O)O,–,–,–,–,–,inactive,–
CCCCCCCCCCCCCCCCn1cc[n+](C)c1,inactive,–,–,–,36.4 µM (active) and inactive and 71.2 µM (active),–,–
O=[N+]([O-])O,–,–,–,–,–,inactive,–
CCCCCC[n+]1ccccc1,–,–,inactive,inactive,inactive,inactive,inactive
CCCC[N+]1(C)CCCC1,–,inactive,inactive and 40.2 µM (active),inactive,inactive,inactive,inactive
CCCCCCn1cc[n+](C)c1,–,–,inactive and 23.4 µM (active),inactive,inactive,inactive,inactive
Oc1cccc2cccnc12,–,–,–,–,–,inactive,–
O=S(=O)(O)O,–,–,–,–,–,inactive,–
CN(C)[C@@H]1C(=O)C(C(N)=O)=C(O)[C@@]2(O)C(=O)C3=C(O)c4c(O)cccc4[C@@](C)(O)[C@H]3[C@H](O)[C@@H]12,–,inactive,inactive,61.8 µM (active) and 39.6 µM (active),inactive,inactive,inactive
Cc1cc(Cl)ccc1N,–,23 µM (active) and inactive and 22.4 µM (active),20.5 µM (active) and 31 µM (active) and 22.4 µM (active),28.9 µM (active) and 24.6 µM (active) and 25.2 µM (active),11.5 µM (active) and 9.8 µM (active) and 7.96 µM (active),inactive,–
COc1ccccc1N,–,17.8 µM (active) and 35.7 µM (active) and 12.6 µM (active),–,inactive,39.9 µM (active) and 32.3 µM (active) and 35.6 µM (active),inactive,22.4 µM (active) and inactive and 28.3 µM (active)
O=C(O)CC(O)(CC(=O)O)C(=O)O,–,inactive,–,–,–,inactive,–
CC[N+](CC)(CC)CC,–,–,–,–,–,inactive,–
CCCCn1cc[n+](C)c1,–,–,–,–,–,inactive,–
CCCCCCCCCCCCn1cc[n+](C)c1,–,–,–,9.01 µM (active) and inactive and 64.3 µM (active),–,–,80.3 µM (active) and inactive
C=CCOC(Cn1ccnc1)c1ccc(Cl)cc1Cl (stereo not given),inactive,–,–,–,–,24.6 µM (active) and 21.9 µM (active) and 23.9 µM (active),–
CCCC[n+]1ccc(C)cc1,–,inactive and 449 nM (active),inactive,inactive and 22.3 µM (active),36.1 µM (active) and 35.4 µM (active) and inactive,inactive,inactive
O=C(O)COc1ccc(Cl)cc1Cl,inactive,inactive and 35.6 µM (active),70.7 µM (active) and inactive,–,31.6 µM (active) and inactive,inactive,inactive
CCCCCCCCn1cc[n+](C)c1,–,5.68 µM (active) [middle of 4 runs],39.9 µM (active) and inactive,inactive,inactive,17.3 µM (active) and 21.9 µM (active) and 22.1 µM (active),inactive
CCCCn1cc[n+](C)c1C,–,inactive,inactive,inactive,inactive and 35.9 µM (active),inactive,inactive
CCCC[n+]1ccccc1,–,inactive,inactive,inactive,inactive,inactive,inactive
